This is an account of results in PubChem BioAssay (Tox21).

Experiment [1] in a line: qHTS assay for small molecule agonists of the p53 signaling pathway (AID 651631; calls by dose curve; also: nearly all actives have a fitted effect of over 15% in size; also: potency is read from the fitted curve at half-maximal effect). The method, boiled down:
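p53RE-bla HCT-116 cells; compounds 16 h, 37 °C; LiveBLAzer B/G FRET substrate 2 h RT; fluorescence intensity read-out, qHTS format.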
Background: qHTS replaces the single test concentration by a dilution series.

Experiment [2] can be described thus: qHTS assay for small molecules that induce genotoxicity in human embryonic kidney cells expressing luciferase-tagged ATAD5 (AID 651632). Also: nearly all actives have a fitted effect of over 15% in size. The method, boiled down:
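A rise in luciferase signal from ATAD5-tagged HEK293T cells marks genetic stress. Cells were exposed to compounds for 16 hr at 37C, 5% CO2, then luciferase was quantified after a 30 min room-temperature incubation with Amplite.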

A short description of experiment [3]: qHTS assay for small molecule agonists of the p53 signaling pathway - cell viability (AID 651633; calls by dose curve; also: nearly all actives have a fitted effect of over 30% in size; also: potency is read from the fitted curve at half-maximal effect). In short, it runs like this:
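Viability counter-read: CellTiter-Glo luminescence (30 min, room temperature) in the same p53RE-bla plates. These plates had been exposed to compounds for 16 h at 37 C.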

A short description of experiment [4]: qHTS assay for small molecule disruptors of the mitochondrial membrane potential - cell viability (AID 720634; calls by dose curve; also: nearly all actives have a fitted effect of over 20% in size; also: potency is read from the fitted curve at half-maximal effect). The method, boiled down: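 Cytotoxicity was quantified from ATP content by CellTiter-Glo luminescence in the same wells as the MMP dye read-out. HepG2 (2,000 cells/well) were plated overnight and exposed to compounds for 1 hr at 37 C.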
The nature of experiment [5]: qHTS assay to test for compound auto fluorescence at 590 nm (red) in HepG2 cells (AID 720674). The method, boiled down: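 We screened compounds on adherent HepG2 cells, incubating them for an hour at 37 C in 5% CO2 before reading emission at 590 nm under 540 nm excitation; values reflect equivalence to Rose Bengal sodium fluorescence.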
The nature of experiment [6]: qHTS assay to test for compound auto fluorescence at 535 nm (green) in HepG2 cells (AID 720675).
A short description of experiment [7]: qHTS assay to test for compound auto fluorescence at 460 nm (blue) in HEK293 cells (AID 720678). The method, boiled down: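 Cells were seeded and left to adhere for 4-5 hr at 37C. Compounds were then pin-transferred. After an overnight incubation at 37C under 5% CO2, intrinsic fluorescence at 405/460 nm was measured and referenced to triamterene.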
A short description of experiment [8]: qHTS assay to test for compound auto fluorescence at 590 nm (red) in HEK293 cells (AID 720679). The method, boiled down:
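Each well held 2,000 HEK293 cells in medium containing 10% dialyzed FBS. Following 4-5 hr attachment at 37C, 23 nL test compound or DMSO was added; plates sat overnight, and red fluorescence (540/590nm) was recorded.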

Experiment [9] in a line: qHTS assay to test for compound auto fluorescence at 535 nm (green) in HEK293 cells (AID 720680).
Experiment [10] in a line: qHTS assay to test for compound auto fluorescence at 535 nm (green) in HEK293 cell free culture (AID 720682). The method, boiled down:
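Cell-free medium (DMEM, 10% FBS) receives compound or DMSO by pintool. Plate read directly at Ex 485/Em 535 nm. Signal converted to fluorescein equivalency.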

The nature of experiment [11]: qHTS assay to test for compound auto fluorescence at 590 nm (red) in HEK293 cell free culture (AID 720683). In short, it runs like this: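 Red-channel autofluorescence of compounds in culture medium (DMEM, 10% FBS), no cells, measured at 540/590 nm. Rose Bengal sodium is the reference fluorophore for equivalence.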
Experiment [12] is described as follows: qHTS assay to test for compound auto fluorescence at 590 nm (red) in HepG2 cell free culture (AID 720684). In short, it runs like this: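 Cell-free; medium MEM + 10% FBS; compound or DMSO added by pintool; read Ex 540/Em 590 nm; Rose Bengal sodium as red reference fluorophore.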
The nature of experiment [13]: qHTS assay to test for compound auto fluorescence at 460 nm (blue) in HepG2 cell free culture (AID 720685). In short, it runs like this: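 Cell-free plates of MEM plus 10% FBS received 23 nL compound or DMSO vehicle; blue-channel (405/460 nm) intensity scored against triamterene as reference fluorophore.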
Experiment [14] can be described thus: qHTS assay to test for compound auto fluorescence at 535 nm (green) in HepG2 cell free culture (AID 720686).
Experiment [15] in a line: qHTS assay to test for compound auto fluorescence at 460 nm (blue) in HepG2 cells (AID 720687). In short, it runs like this: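 Blue-channel autofluorescence (Ex/Em 405/460 nm, triamterene-equivalent) was measured after 1 hr compound exposure at 37 C, 5% CO2. Cells were HepG2, plated overnight at 37 C in MEM plus 10% FBS.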
Experiment [16] addresses Glucocorticoid receptor (Homo sapiens) (UniProt P04150). Nature of the experiment: qHTS assay to identify small molecule agonists of the glucocorticoid receptor (GR) signaling pathway (AID 720691; active = well fitted activation curve with a large enough effect in the signal ratio in the repeat runs, not every such curve was filed as active; the % refers to the signal ratio). The method, boiled down:
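Agonist-mode qHTS in HeLa cells stably expressing a glucocorticoid-response-element beta-lactamase reporter. Fluorescence intensity read with FRET substrate (2 h, room temperature) after 18 h compound treatment at 37 C.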

A short description of experiment [17]: qHTS assay to test for compound auto fluorescence at 460 nm (blue) in HEK293 cell free culture (AID 720681). The method, boiled down:
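Blue fluorescence (Ex 405/Em 460 nm, triamterene-equivalent) was read immediately after pin transfer of compound or DMSO into medium (DMEM, 10% FBS) without cells.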

For experiment [18], the target named is Glucocorticoid receptor (Homo sapiens) (UniProt P04150). Nature of the experiment: qHTS assay to identify small molecule antagonists of the glucocorticoid receptor (GR) signaling pathway (AID 720692; active = well fitted inhibition curve with a large enough effect in the signal ratio in the repeat runs, not every such curve was filed as active; the % refers to the signal ratio). In short, it runs like this: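 Inhibition of dexamethasone-driven (5 nM final) beta-lactamase expression was measured in GRE-reporter HeLa cells over 18 h at 37C. Fluorescence was read after 2 h with the B/G FRET substrate at room temperature.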

The nature of experiment [19]: qHTS assay for small molecules that induce genotoxicity in human embryonic kidney cells expressing luciferase-tagged ATAD5 - cell viability (AID 651634; calls by dose curve; also: nearly all actives have a fitted effect of over 25% in size). The method, boiled down: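 Cytotoxicity counter-readout: after 15.5 hr compound treatment at 37C, live-cell protease activity in ATAD5-luciferase HEK293T cells measured by CellTiter-Fluor fluorescence, 30 min development at 37C.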

Experiment [20] can be described thus: qHTS assay for small molecule disruptors of the mitochondrial membrane potential (AID 720635). Also: potency is read from the fitted curve at half-maximal effect. In short, it runs like this: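 Mitochondrial membrane potential tracked with Mito-MPS dye, red aggregates (ex 540/em 590 nm) against green monomers (ex 490/em 535 nm). Compound treatment 1 hr at 37C, dye 30 min in HepG2.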

“And” between values parts separate entries of the source, which are not always exact repeats. Equal entries are not always repeated. Results filed as inconclusive are left out. Some compounds were tested as several samples or in several runs, with calls that do not always agree. The source made the active and inactive calls. Unless noted, calls follow the shape of the dose curve; as a rule, active = well fitted curve in the direction sought with a large enough effect in the repeat runs; inconclusive = weak or mixed curves; inactive = no such curve, though single readings can be large; an effect the other way counts as inactive or inconclusive.
% is scaled to controls: 0 for no effect and ±100 for the full control effect.

Sequence of Glucocorticoid receptor (Homo sapiens) (P04150 whole entry, looked up): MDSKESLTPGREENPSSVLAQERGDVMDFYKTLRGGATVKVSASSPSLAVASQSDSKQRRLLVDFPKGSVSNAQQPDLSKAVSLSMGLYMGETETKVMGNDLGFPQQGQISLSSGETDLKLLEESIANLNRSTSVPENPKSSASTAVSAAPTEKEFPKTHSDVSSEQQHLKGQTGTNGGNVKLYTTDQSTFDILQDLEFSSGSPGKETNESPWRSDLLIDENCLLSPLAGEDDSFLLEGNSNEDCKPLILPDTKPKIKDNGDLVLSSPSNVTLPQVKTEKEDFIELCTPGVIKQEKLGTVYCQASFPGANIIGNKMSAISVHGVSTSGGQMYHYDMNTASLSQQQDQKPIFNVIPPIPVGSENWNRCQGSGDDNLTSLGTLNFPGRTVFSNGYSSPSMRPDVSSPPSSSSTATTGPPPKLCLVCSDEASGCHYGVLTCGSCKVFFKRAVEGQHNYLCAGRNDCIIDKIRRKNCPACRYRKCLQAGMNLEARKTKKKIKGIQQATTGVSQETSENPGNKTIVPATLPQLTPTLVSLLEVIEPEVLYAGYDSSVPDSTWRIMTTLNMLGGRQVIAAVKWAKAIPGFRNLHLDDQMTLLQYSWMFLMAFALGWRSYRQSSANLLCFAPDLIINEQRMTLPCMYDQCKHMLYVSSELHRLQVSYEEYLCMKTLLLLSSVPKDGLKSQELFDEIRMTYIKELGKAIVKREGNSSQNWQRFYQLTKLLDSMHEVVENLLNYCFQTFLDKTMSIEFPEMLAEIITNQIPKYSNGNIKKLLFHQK

For `CC1=CC(=O)c2ccccc2C1=O`, the Potency in experiment [1] is 38.6 µM (active); in experiment [3], 24.3 µM (active); in experiment [4], “inactive and 54.5 µM (active)”. Further, the Potency result in experiment [2], in experiment [6], in [7], in experiment [9], in experiment [10] and in [13] was “inactive” throughout. Further, the Potency entry in experiment [14], in [15] and in [16] was “inactive” each time. Further, the result in experiment [5], in experiment [8], in experiment [11] and in [12] was inactive.
For the molecule `NC(Cc1ccc(Cl)cc1)C(=O)O` (stereo unspecified), the Potency result in [1], in [2], in experiment [3], in [4], in experiment [6] and in experiment [7] was “inactive” in each case. For the same molecule, the Potency entry in [17], in experiment [10], in [13], in experiment [14], in experiment [15] and in [16] was “inactive” each time. Further, the Potency result in [18] was “inactive”. The molecule was called inactive in experiment [5], in [8], in experiment [11] and in experiment [12].
On to `Cc1occc(=O)c1OC(=O)C(C)C`, for which the Potency result in [1], in experiment [2], in experiment [19], in experiment [4], in experiment [20] and in [6] was “inactive” each time. Further, the Potency entry in [7], in experiment [17], in [10], in experiment [13], in experiment [14] and in [15] was “inactive” throughout. For the same molecule, the Potency entry in experiment [16] and in [18] was “inactive” each time. Also, the call in [5], in experiment [8] and in experiment [12] was inactive.
For the molecule `O=C(O)CCc1ccccc1`, the Potency result in experiment [1], in experiment [2], in [19], in experiment [4], in [20] and in [6] was “inactive” throughout. Moreover, the Potency entry in experiment [7], in experiment [17], in [10], in experiment [13], in [14] and in [15] was “inactive” in each case. The Potency result in experiment [16] and in [18] was “inactive” throughout. The molecule was called inactive in experiment [5], in experiment [8], in [11] and in [12].
Consider `Cc1cc(C(C)(C)C)c(O)c(C(C)(C)C)c1`, for which the Potency entry in [1], in [2], in experiment [19], in experiment [4], in [6] and in [7] was “inactive” in each case. For the same molecule, the Potency entry in [17], in experiment [10], in experiment [13], in experiment [14], in [15] and in experiment [16] was “inactive” throughout. In addition, the Potency in [20] is 48.7 µM (active) and 24.3 µM (active). Also, the call in experiment [8], in experiment [11] and in [12] was inactive.
As for `NCCCCCC(=O)O`, the Potency result in experiment [1], in [2], in experiment [4], in [20] and in experiment [16] was “inactive” throughout. For the same molecule, the fluorescence, relative to Rose Bengal in [5] was -0.673% [at 18.6 µM] (inactive). For the same molecule, the fluorescence, % of fluorescein control in experiment [6] is 0.0481% [at 18.6 µM] (inactive); in experiment [14] it was -0.0066% [at 18.6 µM] (inactive). Further, the fluorescence, % of triamterene in experiment [7] is 0.0733% [at 18.6 µM] (inactive). The fluorescence, % of fluorescent control in experiment [8] was 0.0137% [at 18.6 µM] (inactive); in [11] it was -0.0259% [at 18.6 µM] (inactive); in experiment [13], 0.0102% [at 18.6 µM] (inactive); in [15], -0.0854% [at 18.6 µM] (inactive). In addition, the fluorescence, % of fluorescein in experiment [9] was -0.0215% [at 18.6 µM] (inactive). The activity change in experiment [10] is 0.0558% [at 18.6 µM, stronger effect = higher value] (inactive). In addition, the fluorescence, % of Rose Bengal in experiment [12] was 0.496% [at 18.6 µM] (inactive).
Regarding `CC(=O)CC(C)=O`, the Potency entry in experiment [1], in [2], in experiment [19], in [4], in [6] and in experiment [7] was “inactive” each time. Also, the Potency result in [9], in [17], in experiment [10], in experiment [13], in [14] and in experiment [15] was “inactive” each time. Besides, the outcome in experiment [5], in experiment [8], in experiment [11] and in experiment [12] was inactive.
